Experiment [1] is described as follows: NCI Yeast Anticancer Drug Screen. Data for the rad50 strain (AID 155).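 Note: 0% = growth of vehicle-only cultures of the same strain.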 Conditions: S. cerevisiae rad50 strain growth inhibition, active compounds read high. The procedure, abridged: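 Genetically altered yeast (DNA repair pathway); compound treatment; growth inhibition vs vehicle ctrl.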
Experiment [2] can be described thus: NCI Yeast Anticancer Drug Screen. Data for the mec2-1 strain (AID 157). The conditions noted are these: S. cerevisiae mec2-1 strain, active compounds read high. The procedure, abridged:
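Compounds were applied to mec2-1 yeast cells. Their growth was then compared with that of vehicle-treated cultures to give growth inhibition.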

Experiment [3] in a line: NCI Yeast Anticancer Drug Screen. Data for the sgs1 mgt1 strain (AID 161).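 Note: 0% = growth of cultures given vehicle only.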 The conditions noted are these: S. cerevisiae sgs1 mgt1 strain, active compounds read high. The procedure, abridged:
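Growth of a repair-deficient yeast mutant was monitored after compound treatment and expressed as inhibition relative to vehicle-treated cultures.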

Experiment [4] in a line: NCI Yeast Anticancer Drug Screen. Data for the cln2 rad14 strain (AID 165).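 Note: 0% = growth equal to vehicle treated cultures.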 Conditions: S. cerevisiae cln2 rad14 strain, active compounds read high. The procedure, abridged: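 Strain: cln2 rad14 yeast, altered in cell cycle control and DNA damage repair. Read-out: growth inhibition vs vehicle.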
The nature of experiment [5]: NCI Yeast Anticancer Drug Screen. Data for the bub3 strain (AID 167). The conditions noted are these: S. cerevisiae bub3 mutant strain, active compounds read high. The procedure, abridged: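 Yeast carrying a defined mutation is treated with each compound, and growth is compared with that of vehicle-exposed cells to give inhibition.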
A short description of experiment [6]: NCI Yeast Anticancer Drug Screen. Data for the mlh1 rad18 strain (AID 175). Conditions: S. cerevisiae mlh1 rad18 strain growth inhibition, active compounds read high. The procedure, abridged:
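A repair-deficient yeast strain is exposed to test compound, and growth is scored relative to vehicle-treated controls.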

[7] abbreviates: at 5.0 µM (retest, dose inferred, filed as 0.5).
Where [8] appears, read: at 50.0 µM (retest, dose inferred, filed as 5.0).

Structures are written as SMILES. This is part of a sample that, as a whole, favours compounds with a hit. Of some 79,000 tested, about 15% had one in any assay. Values without a mark were called inactive. Activity calls are given as the source filed them. Cut-off read from the data, not from the text of the source: active = growth inhibition above about 70%; inactive = the rest.

On to `CC12OC(=O)C(C(N)=O)=C1C=C(c1ccccc1)CC2c1ccccc1` (stereo not given), for which the growth inhibition was -1% in experiment [1] (setting [7]); 23% in experiment [1] (setting [8]); 65% in experiment [1] (at 50.0 µM); 12% in experiment [2] (setting [7]); 53% in experiment [2] (setting [8]); 43.9% in experiment [2] (at 50.0 µM). The growth inhibition in experiment [3] (setting [7]) is -5%; in experiment [3] (setting [8]), 67%; in experiment [3] (at 50.0 µM), 86.8% (active); in experiment [4] (setting [7]), -3%; in experiment [4] (setting [8]), 21%; in experiment [4] (at 50.0 µM), 82.5% (active). For the same compound, the growth inhibition in experiment [5] (setting [7]) is -4%; in experiment [5] (setting [8]), 60%; in experiment [5] (at 50.0 µM), 87.5% (active); in experiment [6] (setting [7]) it was 11%; in experiment [6] (setting [8]), 83% (active); in experiment [6] (at 50.0 µM) it was 86.1% (active).

With `[O-][n+]1c2c(cc3ccccc31)Cc1ccccc1-2`, the growth inhibition in experiment [1] (setting [7]) was 2%; in experiment [1] (setting [8]), 31%; in experiment [1] (at 50.0 µM), 21.7%; in experiment [2] (setting [7]) it was 3%; in experiment [2] (setting [8]) it was 19%; in experiment [2] (at 50.0 µM), 35%. The growth inhibition is -3% in experiment [3] (setting [7]); 5% in experiment [3] (setting [8]); -22.6% in experiment [3] (at 50.0 µM); 4% in experiment [4] (setting [7]); 3% in experiment [4] (setting [8]); 20.4% in experiment [4] (at 50.0 µM). Further, the growth inhibition was 7% in experiment [5] (setting [7]); 29% in experiment [5] (setting [8]); 24.4% in experiment [5] (at 50.0 µM); 3% in experiment [6] (setting [7]); 20% in experiment [6] (setting [8]); 30.7% in experiment [6] (at 50.0 µM).

In the case of `CCCCCCc1c(Cl)nc(Cl)nc1Cl`, the growth inhibition in experiment [1] (setting [7]) is -1%; in experiment [1] (setting [8]), 56%; in experiment [1] (at 50.0 µM), 65.8%; in experiment [2] (setting [7]) it was 1%; in experiment [2] (setting [8]) it was 43%; in experiment [2] (at 50.0 µM), 26.2%. The growth inhibition in experiment [3] (setting [7]) is -6%; in experiment [3] (setting [8]) it was 41%; in experiment [3] (at 50.0 µM), 63.5%; in experiment [4] (setting [7]), 0%; in experiment [4] (setting [8]), 15%; in experiment [4] (at 50.0 µM) it was -46.6%. The growth inhibition in experiment [5] (setting [7]) is -1%; in experiment [5] (setting [8]), 33%; in experiment [5] (at 50.0 µM), 25.1%; in experiment [6] (setting [7]) it was -2%; in experiment [6] (setting [8]) it was 66%; in experiment [6] (at 50.0 µM), 87.2% (active).

Regarding `Cc1ccccc1Sc1ccccc1[N+](=O)[O-]`, the growth inhibition in experiment [1] (setting [7]) is 2%; in experiment [1] (setting [8]), 35%; in experiment [1] (at 50.0 µM) it was 12.9%; in experiment [2] (setting [7]), 1%; in experiment [2] (setting [8]), 5%; in experiment [2] (at 50.0 µM), 12.8%. Moreover, the growth inhibition is 0% in experiment [3] (setting [7]); 27% in experiment [3] (setting [8]); 26.1% in experiment [3] (at 50.0 µM); 5% in experiment [4] (setting [7]); 7% in experiment [4] (setting [8]); 11.1% in experiment [4] (at 50.0 µM). In addition, the growth inhibition in experiment [5] (setting [7]) was -1%; in experiment [5] (setting [8]), 8%; in experiment [5] (at 50.0 µM) it was 20.6%; in experiment [6] (setting [7]), 2%; in experiment [6] (setting [8]), 39%; in experiment [6] (at 50.0 µM), 74.5% (active).

For `COc1cc(C=O)c(Cl)cc1O`, the growth inhibition was 2% in experiment [1] (setting [7]); 21% in experiment [1] (setting [8]); 55% in experiment [1] (at 50.0 µM); 1% in experiment [2] (setting [7]); 43% in experiment [2] (setting [8]); 67% in experiment [2] (at 50.0 µM). The growth inhibition in experiment [3] (setting [7]) is 1%; in experiment [3] (setting [8]), 47%; in experiment [3] (at 50.0 µM), 90% (active); in experiment [4] (setting [7]) it was -4%; in experiment [4] (setting [8]), 25%; in experiment [4] (at 50.0 µM), 60.2%. In addition, the growth inhibition in experiment [5] (setting [7]) is -2%; in experiment [5] (setting [8]) it was 14%; in experiment [5] (at 50.0 µM), 44.5%; in experiment [6] (setting [7]), 2%; in experiment [6] (setting [8]), 34%; in experiment [6] (at 50.0 µM), 77.8% (active).

`Fc1ccc(C2(CCCN3CCc4[nH]c5cc(F)ccc5c4C3)OCCO2)cc1`: the growth inhibition in experiment [1] (setting [7]) is 31%; in experiment [1] (setting [8]), 97% (active); in experiment [1] (at 50.0 µM) it was 70.2% (active); in experiment [2] (setting [7]), 27%; in experiment [2] (setting [8]), 98% (active); in experiment [2] (at 50.0 µM), 79% (active). Also, the growth inhibition in experiment [3] (setting [7]) was 25%; in experiment [3] (setting [8]), 99% (active); in experiment [3] (at 50.0 µM), 84.5% (active); in experiment [4] (setting [7]) it was 18%; in experiment [4] (setting [8]), 96% (active); in experiment [4] (at 50.0 µM), 83.3% (active). Also, the growth inhibition is 24% in experiment [5] (setting [7]); 98% (active) in experiment [5] (setting [8]); 39.5% in experiment [5] (at 50.0 µM); 29% in experiment [6] (setting [7]); 99% (active) in experiment [6] (setting [8]); 91% (active) in experiment [6] (at 50.0 µM).

Consider `c1csc(CNCc2cccs2)c1`, for which the growth inhibition in experiment [1] (setting [7]) was -3%; in experiment [1] (setting [8]) it was -5%; in experiment [1] (at 50.0 µM), -13.9%; in experiment [2] (setting [7]), -2%; in experiment [2] (setting [8]) it was 1%; in experiment [2] (at 50.0 µM), 1.45%. Moreover, the growth inhibition is -1% in experiment [3] (setting [7]); -5% in experiment [3] (setting [8]); -1.2% in experiment [3] (at 50.0 µM); -4% in experiment [4] (setting [7]); -4% in experiment [4] (setting [8]); -23.4% in experiment [4] (at 50.0 µM). Further, the growth inhibition in experiment [5] (setting [7]) was -1%; in experiment [5] (setting [8]) it was -5%; in experiment [5] (at 50.0 µM) it was 1.3%; in experiment [6] (setting [7]), 0%; in experiment [6] (setting [8]), -7%; in experiment [6] (at 50.0 µM) it was 37.3%.

In the case of `Cc1cc2c(C(C)C)c(O)c(O)c(C=Nc3ccc(C(=O)O)cc3)c2c(O)c1-c1c(C)cc2c(C(C)C)c(O)c(O)c(C=Nc3ccc(C(=O)O)cc3)c2c1O`, the growth inhibition in experiment [1] (setting [7]) was 14%; in experiment [1] (setting [8]), 97% (active); in experiment [1] (at 50.0 µM) it was 91.8% (active); in experiment [2] (setting [7]), 27%; in experiment [2] (setting [8]), 98% (active); in experiment [2] (at 50.0 µM), 91.2% (active). Moreover, the growth inhibition was 34% in experiment [3] (setting [7]); 97% (active) in experiment [3] (setting [8]); 61.4% in experiment [3] (at 50.0 µM); -3% in experiment [4] (setting [7]); 95% (active) in experiment [4] (setting [8]); 73.3% (active) in experiment [4] (at 50.0 µM). Further, the growth inhibition is 4% in experiment [5] (setting [7]); 98% (active) in experiment [5] (setting [8]); 58.5% in experiment [5] (at 50.0 µM); 40% in experiment [6] (setting [7]); 98% (active) in experiment [6] (setting [8]); 86.3% (active) in experiment [6] (at 50.0 µM).

Take `O=C(O)Cc1cccc2c(=O)c3cccc([N+](=O)[O-])c3[nH]c12`: the growth inhibition in experiment [1] (setting [7]) was 32%; in experiment [1] (setting [8]) it was 87% (active); in experiment [1] (at 50.0 µM), 74.6% (active); in experiment [2] (setting [7]), 24%; in experiment [2] (setting [8]), 83% (active); in experiment [2] (at 50.0 µM) it was 58%. For the same compound, the growth inhibition in experiment [3] (setting [7]) is 24%; in experiment [3] (setting [8]), 60%; in experiment [3] (at 50.0 µM), 53.1%; in experiment [4] (setting [7]), 28%; in experiment [4] (setting [8]), 79% (active); in experiment [4] (at 50.0 µM) it was 65%. Moreover, the growth inhibition was 22% in experiment [5] (setting [7]); 85% (active) in experiment [5] (setting [8]); 45.5% in experiment [5] (at 50.0 µM); 28% in experiment [6] (setting [7]); 86% (active) in experiment [6] (setting [8]); 69.8% in experiment [6] (at 50.0 µM).

With `NNc1ccccc1[N+](=O)[O-]`, the growth inhibition in experiment [1] (setting [7]) was 8%; in experiment [1] (setting [8]), 80% (active); in experiment [1] (at 50.0 µM) it was 89% (active); in experiment [2] (setting [7]) it was 8%; in experiment [2] (setting [8]), 84% (active); in experiment [2] (at 50.0 µM), 89.2% (active). For the same compound, the growth inhibition in experiment [3] (setting [7]) was -2%; in experiment [3] (setting [8]) it was 62%; in experiment [3] (at 50.0 µM), 84.6% (active); in experiment [4] (setting [7]) it was 24%; in experiment [4] (setting [8]) it was 82% (active); in experiment [4] (at 50.0 µM), 77.2% (active). Further, the growth inhibition was 6% in experiment [5] (setting [7]); 98% (active) in experiment [5] (setting [8]); 88.5% (active) in experiment [5] (at 50.0 µM); -11% in experiment [6] (setting [7]); 96% (active) in experiment [6] (setting [8]); 83.3% (active) in experiment [6] (at 50.0 µM).
